# NS1 inh – qHTS Assay for Inhibitors of Influenza NS1 Protein Function. Potency, µM (top dose mostly 46.1 µM). 270,000 tested, 0.4% active. AID 2326, 2010; calls by dose curve; further: actives are rising curves; nearly all actives have a fitted effect of over 50% in size
#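 Growth recovery, yeast-based: influenza A NS1 expressed in S. cerevisiae causes slow growth, and suppressors are detected by OD600. The parent strain without NS1 is used as positive control.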
# CHX counter – Cycloheximide Counterscreen for Small Molecule Inhibitors of Shiga Toxin; cell reporter, cycloheximide protein synthesis inhibition counterscreen; max response, %; 300,000 tested, 12% active; in the data active means max response mostly above about 13%, no sharp cut-off; inactive means mostly below about 14%; further: read at 38.3 µM for the half of the compounds with a filed dose
# Shiga toxin inh – A qHTS for Small Molecule Inhibitors of Shiga Toxin; 290,000 tested, 9.2% active; inhibition, % at 38.7 µM; AID 2315, 2010; Vero cells, Shiga toxin protein synthesis inhibition reporter; in the data active means inhibition mostly above about 28%, no sharp cut-off; inactive means mostly below about 43%
# Giardia FBPA inh – qHTS Assay for Inhibitors of Fructose-1,6-bisphosphate Aldolase from Giardia Lamblia. A8B2U2. purified Giardia FBPA. Potency, µM (doses to about 59.6 µM), most hits filed as inhibitors. 290,000 tested, 0.71% active. AID 2451, 2010; further: nearly all actives have a fitted effect of over 55% in size
# Target sequence (A8B2U2 whole entry, looked up): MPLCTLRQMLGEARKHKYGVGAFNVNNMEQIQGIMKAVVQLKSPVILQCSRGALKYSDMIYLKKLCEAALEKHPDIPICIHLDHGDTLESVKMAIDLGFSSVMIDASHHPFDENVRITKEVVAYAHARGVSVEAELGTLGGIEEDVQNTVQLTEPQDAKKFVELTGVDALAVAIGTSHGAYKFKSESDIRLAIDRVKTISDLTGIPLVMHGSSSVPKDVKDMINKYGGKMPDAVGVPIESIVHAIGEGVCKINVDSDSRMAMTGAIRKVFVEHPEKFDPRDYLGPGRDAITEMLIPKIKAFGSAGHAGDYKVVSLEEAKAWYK
#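 40 nM FBPA preincubated 10 min at RT with compound (up to 57.5 uM final), then substrate plus GAPDH/TPI/NAD/arsenate coupling and diaphorase/resazurin added. Fluorescence read after 20 min at RT, 525/598 nm.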
# Pf growth 96h – Primary qHTS for delayed death inhibitors of the malarial parasite plastid, 96 hour incubation; AID 504834, 2011; 320,000 tested, 6.9% active; P. falciparum luciferase reporter growth, 96 h; Potency, µM (top dose mostly 28.7 µM), most hits filed as inhibitors
#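 Readout is luminescence from an integrated firefly luciferase in P. falciparum. Red cells, 2% hematocrit and 0.05% parasitemia final, were cultured with compound through two parasite generations (96 hours) at 37 C, 5% CO2.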
# Pf growth 48h – Primary qHTS for delayed death inhibitors of the malarial parasite plastid, 48 hour incubation; P. falciparum luciferase growth in erythrocytes, 48 h; Potency, µM (doses to about 28.7 µM), usual class: inhibitors; 310,000 tested, 5.9% active
#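 Compounds are pin-transferred into medium, infected erythrocytes (2% hematocrit, 0.1% parasitemia final) are added, and plates sit one parasite generation at 37 C in 5% CO2. Detection reagent is then added and luminescence measured.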
# Hits are given with their value; 0 = inactive; ? = inconclusive; - = not tested or not shown; [ ] = remark or other dose. In the library only some 21% were active in any assay of this set; here they are far more common. Unless noted, the call rests on the fitted dose curve; in most records, active means well fitted curve in the direction sought with a large enough effect; inconclusive means small, poorly fitted or top-dose-only effect, or another doubt; inactive means no such curve, though single readings can be large; an effect the other way counts as inactive or inconclusive.
SMILES,NS1 inh,CHX counter,Shiga toxin inh,Giardia FBPA inh,Pf growth 96h,Pf growth 48h
OC1(C#CCN2CCCC2)c2ccccc2-c2ccccc21,0,0,0,?,?,12µM
OC(COCC(F)(F)C(F)(F)C(F)(F)C(F)F)Cn1c2ccccc2c2ccccc21 (stereo not given),0,0,0,0,0,12µM
Cc1nnc(NC(=O)c2ccc(S(=O)(=O)N3CCCCCC3)cc2)o1,0,0,0,?,0,?
Cc1c(/C=C/C(=O)c2ccc(O)cc2)cnn1C,0,19,49,0,0,0
Cc1cccc(NC(=O)CN2CCN(C(=O)c3c(C)nn(Cc4ccccc4)c3C)CC2)c1C,-,-,-,-,0,0
Cn1c(CNC(=O)c2ccc(Cl)cc2)nnc1SCC(=O)N1CCOCC1,0,0,0,-,?,0
COc1ccc(-c2cc(C(=O)Nc3c(Cl)cc(Cl)cc3Cl)c3ccccc3n2)cc1OC,0,0,0,0,?,13µM
COc1ccc(N(CC(=O)NCc2ccc(F)cc2)C(=O)c2snc(C(N)=O)c2N)cc1OC,0,0,0,0,0,0
CCCNC(=O)c1ccc(N2CCC3(CC2)CC(c2ccccc2)=NO3)c(NC(=O)c2ccco2)c1,0,0,0,0,1.2µM,?
CC(=O)N1CCc2c(sc3c2c(=O)n(Cc2ccccc2)c(=O)n3CC(=O)NCC2CCCO2)C1 (stereo not given),0,0,0,0,0,0.37µM
O=C(Nc1cccc(-c2cccc(Cl)c2)c1)C1CCN(CC2CCOC2)CC1 (stereo not given),0,0,0,-,0,8.3µM
CCn1c(SC(C)C(=O)NC2CCCC2)nc2cc(S(N)(=O)=O)ccc21 (stereo not given),-,-,-,-,0,?
O=C(CSc1nc2c(sc3ccccc32)c(=O)n1CCCN1CCCC1)NCc1ccccc1,-,0,0,0,0,?
Cc1cccnc1Nc1nc(-c2ccc(F)cc2)cs1,0,57,103,0,0,0
COc1ccc(C(C)=O)cc1CC(=O)Nc1ccccc1-c1ccccc1,0,0,0,0,?,?
Cc1cccn2cc(CNc3ccccc3)nc12,0,50.6,68.1,0,0,0
CCS(=O)(=O)c1nc(S(=O)(=O)c2ccc(Cl)cc2)c(NCCN2CCOCC2)s1,?,0,0,0,0,0
COc1ccc(OC)c(NC(=O)C(=O)NCCC2=CCCCC2)c1,0,0,0,0,0,0
CCN1CCN(c2cc3c(nn2)Oc2ccccc2N3C)CC1,0,49.0,52.0,0,0,0
O=C(O)c1cccc(N2C(=O)C3CC=CCC3C2=O)c1 (stereo not given),0,0,0,0,0,0
N#CCOC(=O)C1CCN(S(=O)(=O)c2ccc3c(c2)OCCO3)CC1,-,-,-,-,0,?
CCN(CC(=O)NCc1ccncc1)S(=O)(=O)c1ccc(OC)cc1,0,0,0,0,0,0
CCOc1ccc(/C=C/C(=O)c2ccc(-c3ccccc3)cc2)cc1,0,0,0,0,0,0
Cc1cc(C)cc(NC(=O)C(=O)NCCc2c[nH]c3ccccc23)c1,0,0,0,0,0,0
Cc1cc(C)c(C#N)c(SCC(=O)Nc2nonc2N)n1,0,29.1,72.3,0,0,0
SMILES,NS1 inh,CHX counter,Shiga toxin inh,Giardia FBPA inh,Pf growth 96h,Pf growth 48h
O=C(Oc1ccc2c(c1)OCO2)c1ccc(F)cc1Cl,0,72,137,0,?,0
O=C(Cn1cnc2c(nnn2Cc2ccc(F)cc2)c1=O)Nc1ccccc1,0,0,0,0,0,0
CC(C)Oc1ccc(C(=O)Nc2ccc(N3CCCCC3)cc2)cc1,0,0,0,0,?,?
Cc1cc(C(=O)CSc2nnnn2-c2ccccc2)c(C)n1-c1ccc2c(c1)OCO2,?,28.9,49.8,0,8.28µM,10.4µM
Cc1ccc(Nc2cc(C)nc(NCc3ccccc3)n2)cc1,0,0,0,0,0,0.66µM
Cc1cccc(N2CCN(C(=O)CCCCCn3c(=S)[nH]c4ccc(N5CCOCC5)cc4c3=O)CC2)c1C,0,0,0,-,0,9.28µM
COc1cccc(-c2nnc(SC(C(=O)c3c[nH]c4ccccc34)c3ccccc3)n2C)c1 (stereo not given),0,0,0,0,13.1µM,13.1µM

# Source: PubChem BioAssay
